Assay results as given in PubChem BioAssay (EPA / NIEHS).
The source made the active and inactive calls. Rule for the calls: active = hit-call score of the fitted dose curve at least 0.9, where 1 is the maximum; inconclusive = response in the unintended direction; inactive = score below 0.9.

Experiment: CPHEA_Stoker_NIS_Cytotoxicity: Cytotoxicity Assessment for CPHEA's Radioactive Iodide Uptake (RAIU) Assay for Sodium/Iodide Symporter (NIS) Inhibition, Stoker and Laws Labs (AID 2283897);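 for AC50: active means loss of ATP signal versus DMSO meaning cytotoxicity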
Method: CPHEA_Stoker_NIS is a cell-based, single-readout assay that uses hNIS-HEK293T-EPA, a novel human kidney cell line expressing human NIS, with measurements taken at 2 hours after chemical dosing in a 96-well plate. This radioactive iodide uptake (RAIU) assay is used to identify inhibitors of NIS-mediated iodide uptake. A parallel cytoxicity assay (Cell Titer Glo, Promega) was also run in the same cell line.CPHEA_Stoker_NIS_Cytotoxicity is one of 2 assay components measured from the CPHEA_Stoker_NIS assay. It is designed to make measurements of atp content, a form of viability reporter, as detected with bioluminescence signals by Luciferase-coupled ATP quantitation technology.Data from the assay component CPHEA_Stoker_NIS_Cytotoxicity was analyzed at the endpoint, CPHEA_Stoker_NIS_Cytotoxicity, in the positive analysis fitting direction relative to DMSO as the negative control and baseline of activity. Using a type of viability reporter, measures of ATP content for loss-of-signal activity can be used to understand the viability. To generalize the intended target to other relatable targets, this assay endpoint is annotated to the cell cycle intended target family, where the subfamily is cytotoxicity.
hNIS-HEK293T-EPA cells were seeded with a MultiFlo FX dispenser (BioTek, Winooski, VT) into ScintiPlate-96 microplates (Perkin Elmer, Waltham, MA) at a density of 4.0x10^4 cells per well in 200uL growth media and incubated for 40 hours before experimentation. On day of the assay, carrier-free 125I (Perkin-Elmer, Waltham, MA; specific activity: 17.4Ci/mg) was diluted with Hanks' balanced salt solution (Sigma, St. Louis, MO) supplemented with 10mM HEPES (uptake buffer; pH 7.4) at 5uCi/mL (288pg 125I/mL uptake buffer; 2.30nM). The assay was initiated by washing cells twice with 200uL uptake buffer using a 96-well Tecan HydroSpeed plate washer (Tecan, Mannedorf, Switzerland). Uptake buffer (59.7uL) was then added back to each well. Chemical samples (350nL at 200X) were administered using the HDR tool as previously described to achieve a 1X chemical/0.5% final DMSO concentration with subsequent addition of 10uL of 125I dilution (final [125I]: 329pM; 2.88pg/well) for a final reaction volume of 70uL/well. Cells were incubated at room temperature for 2 hours and then washed twice with 200uL ice cold uptake buffer. All uptake buffer was aspirated from wells, plates were sealed, and read on a MicroBeta2 plate reader (Perkin Elmer, Waltham, MA) using a detection protocol to measure CPM corresponding to intracellular 125I concentration. Each chemical concentration (0.001, 0.01, 0.1, 1.0, 10, and 100uM) was assayed in triplicate with three independent biological replicate plates (3 sequential cell passages). Additionally, a concentration response of NaClO4 (0.001, 0.01, 0.1, 1.0, 10, and 100uM) served as a positive control inhibition curve on each RAIU assay plate. DMSO control wells were assayed on each plate as a measure of maximum iodide uptake for normalization and determination of intra- and inter-assay variation. (Toxicol In Vitro, 2017, 40:66-78).

| Structure (SMILES) | outcome | AC50 |
| --- | --- | --- |
| O=Cc1ccccc1C=O | inactive |  |
| CC(=O)O[C@]1(C(C)=O)CC[C@H]2[C@@H]3C=C(Cl)C4=CC(=O)[C@@H]5C[C@@H]5[C@]4(C)[C@H]3CC[C@@]21C | inactive |  |
| CCCCCCC(C=O)=Cc1ccccc1 | inactive |  |
| Cc1ccc(C(C)(C)C)c(O)c1 | inactive |  |
| CCCCCCC(CCCCCCCCCCC(=O)OCC(COC(C)=O)OC(C)=O)OC(C)=O (centres undefined) | inactive |  |
| CC(=O)OCC(COC(C)=O)OC(C)=O | inactive |  |
| CCN(CC)CCOc1ccc(C(=C(Cl)c2ccccc2)c2ccccc2)cc1 |  | 9.92 µM (active) |
| CSc1ccc(Oc2ccc(S(N)(=O)=O)cc2CN(C)C)cc1C | inactive |  |
| CN(C)C(=O)NC1(c2ccccc2)CCN(CCC[C@]2(c3ccc(Cl)c(Cl)c3)CCCN(C(=O)c3ccccc3)C2)CC1 | inactive |  |
| O=C1OC(c2ccc(O)cc2)(c2ccc(O)cc2)c2ccccc21 | inactive |  |
| CCCCCCCCCCCCCCOS(=O)(=O)O | inactive |  |
| CN(C)CCCN1c2ccccc2Sc2ccc(Cl)cc21 | inactive |  |
| Cc1c(C)c2c(c(C)c1O)CCC(C)(COc1ccc(CC3SC(=O)NC3=O)cc1)O2 (centres undefined) |  | 12.5 µM (active) |
| CCc1nc(N)nc(N)c1-c1ccc(Cl)cc1 | inactive |  |
| O=C(Oc1ccccc1)c1cccc(C(=O)Oc2ccccc2)c1 | inactive |  |
| CCC(C)N(C)C(=O)c1cc2ccccc2c(-c2ccccc2Cl)n1 (centres undefined) | inactive |  |
| CC(COCC(C)OC(=O)c1ccccc1)OC(=O)c1ccccc1 (centres undefined) | inactive |  |
| COc1ccc(OC(F)(F)F)cc1CN[C@H]1CCCN[C@H]1c1ccccc1 | inactive |  |
| Cc1ccc(-c2cc(C(F)(F)F)nn2-c2ccc(S(N)(=O)=O)cc2)cc1 | inactive |  |
